KDM5B inh: inhibitors of human KDM5B histone demethylase; 220,000 tested, 2.6% active; Q9UGL1; AID 1347165; KDM5B demethylase, FDH-coupled NADH fluorescence (FDH is formaldehyde dehydrogenase); Potency, µM (doses to about 57.7 µM), hits mostly inhibitors; active = well fitted inhibition curve with a large enough effect; also: 0% is about no effect; nearly all actives have a fitted effect of over 70% in size
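Inhibition is measured as reduced NADH fluorescence generation from FDH coupling to formaldehyde release. Truncated KDM5BΔAP at 200 nM final acts on H3K4me3 peptide (12.5 µM in substrate mix) in pH 7.5 HEPES buffer with Tween-20, 30 min, room temperature.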
* hit, by the source's call; i = inactive. The full list was thinned out, with hits kept by preference. Potency is read from the fitted curve at half-maximal effect.

SMILES	KDM5B inh
COc1cccc(/C=C2\Oc3cc(OC(=O)C(C)(C)C)ccc3C2=O)c1OC	i
CCCc1ccc(-c2csc(NC(=O)c3cnc4c(c3)c(=O)n(C)c(=O)n4C)n2)cc1	i
CCc1cccc(C)c1NC(=O)Cn1ccn(-c2ccc(OC)c(OC)c2)c(=O)c1=O	i
C=CCNC(=O)c1cnn2c1CN(C(=O)c1cccnc1)CC2	i
CC(=O)Oc1c(-c2ccc(NC(=O)CC(C)C)cc2)c(-c2ccc(F)cc2)nn1-c1ccc(F)cc1	28µM*
O=C(O)CC1(CC(=O)N2CCN(C(=O)CC3(CC(=O)O)CCCCC3)CC2)CCCCC1	i
Cc1ccc(C(=O)NCCn2cccc2-c2nc(-c3ccccc3)no2)cc1	i
COc1ccc(C(=O)c2oc3ccc(NC(=O)c4ccncc4)cc3c2C)cc1	i
CC1CSc2ccc(S(=O)(=O)NCCc3ccccc3)cc2NC1=O (stereo unspecified)	i
COCCNC(=O)c1ccc(OC2CCN(Cc3ccc(C)s3)CC2)c(Cl)c1	i
CN(C)C[C@@H]1CN(Cc2ccncc2)C[C@H]1NS(=O)(=O)Cc1ccccc1	i
Cc1noc(C)c1-c1cc2c(cc(C)n2C)c(Nc2ccncn2)n1	i
Cc1cn(CC(=O)N2CCc3nc(-c4cn[nH]c4)[nH]c3C2)c(=O)[nH]c1=O	i
COc1ccc(NC(=O)c2ccc3c(c2)OCCN(CCC(F)(F)F)C3)cn1	i
Cc1ccccc1-n1c(SCC(=O)NC(C)c2cc3ccccc3o2)nnc1N1CCOCC1 (stereo unspecified)	i
S=C(N/N=C/C1CC=CCC1)NC1CCCCC1 (stereo unspecified)	i
COc1ccc(C(=O)NC2CCN(c3cc(-c4cccs4)[nH]n3)C2)c(C)c1 (stereo unspecified)	14µM*
Cc1[nH]c2ccc(F)cc2c1CC(=O)NC1CCCCC1	i
COc1ccc(C(=O)N2CCOCC3(CN(Cc4ccccc4)C3)C2)cc1	i
COc1cc(CNC(=O)Cc2ccsc2)ccn1	i
CCNC(=O)NC[C@H]1Cn2c(-c3cccc(Cl)c3)cnc2CO1	i
N#Cc1nc(C2CC2)oc1N1CCN(Cc2cccc(Cl)c2)CC1	i
CN1[C@@H](CCC(=O)N2CCN(c3ccccn3)CC2)CNC(=O)[C@@H]2[C@H]1CCN2Cc1ccc(O)cc1	32µM*
CN(C)CCN(C)C(=O)c1ccc(-c2ncc3cnc(-c4cccc(F)c4)cn23)cc1	40µM*
N#Cc1cccc(NC(=O)C2CCN(S(=O)(=O)c3ccc4c(c3)CCCN4C(=O)C3CCC3)CC2)c1	i
SMILES	KDM5B inh
Cc1nnc2ccc(N3CCOCC3)nn12	i
COCCN1C(=O)c2ccccc2C(C(=O)Nc2ccc(C(=O)OC)cc2)C12CCCC2 (stereo unspecified)	i
Cc1ccc(NC(=S)NNC(=O)c2csc(C)c2)cc1	i
NS(=O)(=O)c1ccc(CCNC(=O)c2cc3n(n2)CC(c2ccc(Cl)cc2)OC3)cc1 (stereo unspecified)	i
CC1=C[C@@H](CN(C)CCO)[C@H](C(C)C)C[C@H]1Cc1nnc(-c2ccc(C)cc2)o1	i
CCN(CC)Cc1ccc(CNC(=O)c2cnn(-c3ccccc3)c2)cc1	i
CCOc1nnc(CN2CCN(c3cccc(F)c3C#N)CC2)s1	i
CCCCn1c(=O)[nH]c(=O)c2c1nc(COC(=O)C1CC1)n2CC	i
Cc1ccccc1CNC(=O)CCC[C@@H]1[C@H]2CCCN3CCC[C@@H](CN1Cc1cccnc1)[C@@H]23	i
COc1cccc(CN2Cc3cc(NC(=O)c4cccc(OC)c4)ccc3OCC2=O)c1	i
CC(C)c1ccc2oc(=O)cc(CN3CCN(CCO)CC3)c2c1	i
COc1ccc(-c2ccc3nnc(CNC(=O)c4ccccc4F)n3n2)cc1	28µM*
O=C(Nc1ccc(F)cc1)c1ccc2c(c1)CCC2	i
CCc1nc2c(NS(=O)(=O)c3cccnc3)cccn2n1	i
Cc1nn(CC(=O)N2CCCCCC2)c(=O)c2nc(-c3ccccc3)sc12	32µM*
CCCc1noc(-c2nc(-c3ccccc3F)no2)n1	i
O=C(c1cc(Cl)ccc1O)N1CCN(S(=O)(=O)c2ccccc2)CC1	i
NC(=O)c1c(NC(=O)c2nn(-c3cccc(Cl)c3)ccc2=O)sc2c1CCCC2	i
CCCOCCCNC(=O)c1c(C)noc1-c1ccc(C(C)(C)C)cc1	i
Cc1ccc(-c2cc3c(=O)n(CCNC(=O)c4cccc(N(C)C)c4)ccn3n2)cc1C	18µM*
O=C(Cn1cccc1-c1nc(-c2ccccc2)no1)NCc1ccccc1Cl	i
COC(=O)CNC(=O)Cn1ccc2c(Cl)cccc21	i
Brc1ccc(-c2ccnc3nc(-c4cccs4)nn23)cc1	7.9µM*
COCCNc1ncc(-c2ccc(OC)cc2)c2c1OCC2	35µM*
C[C@]1(CO)[C@H]2Cc3sc(NC(=O)c4c(F)cccc4F)nc3[C@@H](CC(=O)O)[C@]2(C)CC[C@H]1O	i
SMILES	KDM5B inh
COc1ccccc1C(=O)NCCn1ccn2nc(-c3cc(C)ccc3C)cc2c1=O	i
COc1ccc(S(=O)(=O)NCC2Cn3cccc3C(=O)N2Cc2ccccc2)cc1 (stereo unspecified)	i
C1CCC(COCCc2noc(C3CCCN3)n2)C1 (stereo unspecified)	i
Cc1cc(C)n2nc(C(=O)N3CCC(Cc4cccc(C(N)=O)c4)C3)nc2n1 (stereo unspecified)	i
Cc1ccc(-c2nc(CNc3ccc(Br)cc3)no2)cc1	i
O=C1/C(=C/c2ccc(-c3ccc(F)cc3)o2)Cc2ccccc21	i
COc1ncccc1-c1nc(-c2c(C)noc2C)cc2c1cc(-c1ccccc1)n2C	i
Cc1ccc(B(O)O)c2cccnc12	i
Cc1ccc(N2CCN(C(=O)c3noc(-c4ccc(F)cc4)n3)CC2)cc1	i
CCCCCCn1c(SCC(=O)c2ccccc2)nc2c1c(=O)n(C)c(=O)n2C	i
Cc1ccccc1OCc1nc(C#N)c(NCCN2CCOCC2)o1	i
Cc1ccc2c(c1)N(C(=O)Nc1ccc(Br)cc1F)CC(C)O2 (stereo unspecified)	i
COc1ccc(-c2cc(C(=O)NCC3CC3)c3c(C4CCNC4)noc3n2)cc1 (stereo unspecified)	79µM*
O=C1NC(=NC2CCCC2)C2(CCN(Cc3ccc(F)cc3)C2)N1c1cccnc1 (stereo unspecified)	i
O=C1CC(c2noc(-c3nccc4ccccc34)n2)CN1C1CCCCC1 (stereo unspecified)	22µM*
COC[C@@H]1CN(c2cnccn2)C[C@H]1C(=O)NCC1CC1	18µM*
COc1ccc(CNC(=O)c2cc3n(n2)CC(c2ccc(Cl)cc2)OC3)c(OC)c1 (stereo unspecified)	i
O=C(NCc1nnnn1-c1ccccc1)Nc1ccc2c(c1)OCO2	i
Cc1n[nH]c(C)c1S(=O)(=O)N1CCC(=O)CC1	i
Cc1csc(SC2=CS(=O)(=O)c3ccccc32)n1	i

Screening results (PubChem)
